PubChem BioAssay AID504332 (National Center for Advancing Translational Sciences (NCATS), 2011)
Several values for one entry are separate records, joined by “and”; a condition that tells them apart may be missing. Equal values may be shown once. The campaign covered roughly 350,000 compounds. About 31,000 (8.9%) were called active. A call without a number means that no potency is given here. Inconclusive results (about 15%) are left out. Calls follow the shape of the dose curve; as a rule, active = well fitted inhibition curve with a large enough effect; inconclusive = small, poorly fitted or top-dose-only effect; inactive = no such curve, though single readings can be large or run the other way. Many of the other results were omitted from the sample, so actives are more common in it than they were. A structure can be active in one record and inactive in another.

These compounds were tested against Histone-lysine N-methyltransferase EHMT2 (Homo sapiens) (UniProt Q96KQ7) (assay: qHTS Assay for Inhibitors of Histone Lysine Methyltransferase G9a). Settings: G9a H3K9 monomethylation, AlphaScreen, 2 h; series mostly up to 59 µM.
How it was run: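 Enzyme 20 nM + cpd, 15 min RT; add b-H3K9 pep 500 nM / SAM 20 uM; 2 h RT; anti-H3K9me1 Ab 0.5 ug/mL + SA donor / anti-rabbit acceptor beads 20 ug/mL each, 10 min; AlphaScreen read.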
Also: nearly all actives have a fitted effect of over 75% in size.
Potency is read from the fitted curve at half-maximal effect.

Sequence of Histone-lysine N-methyltransferase EHMT2 (Homo sapiens) (Q96KQ7 913-1193 limits assumed): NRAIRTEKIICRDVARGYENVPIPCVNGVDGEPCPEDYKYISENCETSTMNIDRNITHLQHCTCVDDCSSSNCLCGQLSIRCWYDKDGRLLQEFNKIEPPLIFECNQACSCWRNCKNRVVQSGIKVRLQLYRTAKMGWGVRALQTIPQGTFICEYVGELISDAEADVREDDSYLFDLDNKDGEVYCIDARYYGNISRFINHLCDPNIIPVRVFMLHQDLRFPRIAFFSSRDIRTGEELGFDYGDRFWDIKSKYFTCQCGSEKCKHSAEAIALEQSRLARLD

Compound	Potency	activity, negative = inhibition
COc1ccc(N2CCN(C(=O)c3cccs3)CC2)cc1	50.1 µM (active)	
NC(=O)CSc1nc2c(oc3ccccc32)c(=O)n1Cc1ccccc1	inactive	
CCNC(=S)Nc1ccc(OC(F)(F)F)cc1	inactive	
Cn1c(=O)oc2cc(S(=O)(=O)CCC(=O)NCCc3ccc(Cl)cc3)ccc21	inactive	
CC(=O)N[C@@H](C)C(=O)N1CCC(n2nccc2NC(=O)CCCc2ccccc2)CC1	inactive	
O=C(Oc1ccc(Br)cc1C(=S)N1CCOCC1)c1cccc([N+](=O)[O-])c1	7.08 µM (active)	
CCn1c(=O)c(C(=O)NCc2ccc3c(c2)OCO3)c(O)c2ccccc21		8.89% [at 0.501 µM] (inactive)
CCc1ccc(C(=O)N2CCN(S(=O)(=O)c3sc(C(=O)O)c(C)c3C(=O)O)CC2)cc1		10.3% [at 2.33 µM] (inactive)
O=C(Nc1ccccc1C(=O)N1CCCCC1)c1ccco1	inactive	
COc1ccccc1C1=CC(=O)C[C@H](c2ccc(F)cc2)C1		-10.3% [at 0.501 µM] (inactive)
CCSc1ccccc1C(=O)Nc1ccc2c(c1)OCO2	3.98 µM (active)	
CCc1nc2ccc(C(=O)N3CCN(c4cc(Cl)ccc4C)CC3)cc2nc1CC	inactive	
Cc1cc(C(=O)Nc2cccc(C(F)(F)F)c2)c2c(C)nn(-c3cccc(F)c3)c2n1	inactive	
CCOc1ccc(NC(=O)CSc2nncn2C)cc1	inactive	
Cc1cccc(NC(=S)NCc2ccc3[nH]c4c(c3c2)CCCC4)c1	39.8 µM (active)	
COc1ccccc1C(CNC(=O)c1cccc(NS(=O)(=O)c2ccc(Br)cc2)c1)N(C)C (stereo not drawn)		-36.2% [at 102 µM] (inactive)
Cc1cc2c(=O)n(CC(=O)NCC(=O)Nc3ccc(C(C)C)cc3)cnc2s1	inactive	
COc1ccc(N(C(=O)c2cccnc2)S(=O)(=O)c2ccc3c(c2)n(C)c(=O)n3C)cc1		-0.924% [at 12.7 µM] (inactive)
Cc1cc(C)cc(NC(=O)CCS(=O)(=O)c2cc3c4c(c2)CCN4C(=O)CC3)c1	inactive	
COc1ccc(CCC(=O)NCc2ccc3c(c2)CCN3C(=O)c2ccc(F)cc2)cc1	inactive	
O=C(Nc1cccc(Cl)c1Cl)c1ccccc1NC(=O)C1CC=CCC1C(=O)O (stereo not drawn)	inactive	
CCc1nnc(SCc2c(F)cccc2Cl)c2cc3sccc3n12	inactive	
CCc1cccc(C)c1Nc1c(-c2ccc(N(C)C)cc2)nc2ncccn12	8.91 µM (active)	
O=C(N/N=C/c1ccc([N+](=O)[O-])cc1)c1c[nH]c2ccccc12		-27.9% [at 102 µM] (inactive)

Compound	Potency	activity, negative = inhibition
Cc1ccc(OCC(=O)NCCCNC(=O)c2ccco2)cc1C	inactive	
CCc1ccc(NC(=O)N2CCN(C(=O)c3nsc4ccccc34)CC2)cc1	inactive	
CCNC(=S)N1CCN(CCN=CC2=C(O)CC(C)(C)CC2=O)CC1	inactive	
Cc1cc(C)cc(-c2nnc(SCC(=O)NC3CC3)o2)c1		18.2% [at 2.33 µM] (inactive)
COc1cccc(NC(=O)CSC2=Nc3ccccc3C3=NC(CC(=O)NC4CCCCC4)C(=O)N23)c1 (stereo not drawn)	inactive	
CCOc1ccc(NC(=O)CSc2nc3c(c(=O)n2-c2ccccc2OC)SCC3)cc1	31.6 µM (active)	
Cc1cc(-c2ccc(C)c(S(=O)(=O)NCCCN(Cc3ccccc3)C(C)C)c2)on1	inactive	
Oc1ccccc1/C=N/n1c(-c2cccs2)n[nH]c1=S	1.58 µM (active)	
CCN(CC)c1ccc(NS(=O)(=O)c2cc(-c3cc(C)no3)ccc2C)c(C)c1	3.16 µM (active)	
Cc1ccc(-c2nnc(CN3CCN(C)CC3)o2)cc1	inactive	
O=C(CN1CCN(c2ccccc2O)CC1)NC(=O)NCc1ccccc1		-1.41% [at 12.7 µM] (inactive)
COC(=O)CNc1nc(Cl)nc(N2CCC(C)CC2)n1	56.2 µM (active)	
O=C(CCC1CCCCC1)Nc1cc(C(F)(F)F)ccc1N1CCOCC1	inactive	
COc1cc(OC)c(C(=O)NCc2ccc3c(c2)OCO3)cc1OC	inactive	
O=C(NCc1cn2ccsc2n1)Nc1ccc(Cl)cc1	inactive	
Cc1nc2ccccc2c(=O)n1-c1ccc(F)c(NC(=O)c2cccs2)c1	inactive	
OCC(CO)NC1C[C@](O)(CO)[C@@H](O)[C@H](O)[C@H]1O (stereo partly drawn)	inactive	
FC(F)(F)c1nnc2sc(-c3ccco3)nn12	inactive	
CCOc1cc(/C=C/C(=O)OCC(=O)NCCN2C(=O)CSC2=O)ccc1OCC(C)C		17.6% [at 12.7 µM] (inactive)
Cc1ccc(-c2cc(C(=O)N/N=C/C=C/c3ccco3)c3ccccc3n2)cc1C	44.7 µM (active)	
CCc1ccccc1N1C(=O)C2C3CC(=O)C(c4ccccc43)C2C1=O (stereo not drawn)	inactive	
O=S(=O)(c1ccc(-c2ccno2)s1)N1CCCCC1	inactive	
COc1cccc(/C=C2\C=C(c3ccc(C)cc3)OC2=O)c1OC(C)=O	inactive	
COc1cc2c(cc1/C=C1/NC(=O)N(c3ccccc3)C1=O)OCO2	inactive	

Compound	Potency	activity, negative = inhibition
CCOc1cc(C(=S)N2CCOCC2)ccc1O	4.47 µM (active)	
CCOC(=O)C1CCN(S(=O)(=O)c2ccc3c(c2)N(C)C(=O)CC(=O)N3C)CC1	inactive and 79.4 µM (active)	
O=C(Cc1c(O)c2ccccc2[nH]c1=O)NCc1ccccc1	inactive	
CCc1ccc(NC(=O)CN2C(=O)C(c3ccccc3)=NC23CCCCCC3)cc1	inactive	
Cc1ccc(Cn2c(NC(=O)c3ccco3)nc3ccccc32)cc1	inactive	
COc1ccc(Cl)cc1-n1c(=S)sc2c(=O)n(-c3ccc(F)cc3)c(SCC(=O)O)nc21	28.2 µM (active)	
COCCCNC(=S)N(CCN(C)C)Cc1cc2cc3c(cc2[nH]c1=O)OCCO3	35.5 µM (active)	
COC(=O)c1ccccc1NC(=O)c1cc(-c2ccccc2O)no1	inactive	
O=C(NCCN1C(=O)C2C3C=CC(C3)C2C1=O)Nc1ccccn1 (stereo not drawn)	inactive	
O=C(CNC(=O)c1cccs1)N/N=C/c1cccc(Br)c1		18.8% [at 102 µM] (inactive)
Cc1cc(NC(=O)c2ccccc2C)no1	inactive	
O=C(NCc1ccccc1)c1ccc2c(c1)nc1n2CCCCC1	inactive	
Cc1cc(=O)c2cc(C(=O)Nc3cccc(C)c3C)ccc2[nH]1	inactive	
COc1cc(F)c(C2=CC(=O)CC(C)(C)C2)cc1F		-4.97% [at 0.501 µM] (inactive)
Cc1ccc(-c2cn3c(n2)sc2cc(C(=O)NCCCc4ccccc4)ccc23)cc1	inactive	
CN(C(=O)C1CCN(c2ncnc3c2nc2n3CCCCC2)CC1)C1CCCCC1	inactive	
Cc1ccc(S(=O)(=O)NCc2nc3nc(C)cc(C)n3n2)cc1	inactive	
CCCCN(C)CCCNC(=O)c1cc(-c2cccs2)nc2ccccc12	inactive	
CCN1C(=O)c2ccccc2S(=O)c2ccc(C(=O)NCc3ccc(F)cc3)cc21 (stereo not drawn)	inactive	
Cc1cc(C)cc(NC(=O)Cn2c(=O)c3ccccc3n3nncc23)c1	inactive	
CC(C)c1ccc(S(=O)(=O)N2CCN(C(=O)CN3C(=O)NC(C)(c4ccccc4)C3=O)CC2)cc1 (stereo not drawn)	inactive	
CCOCC(=O)Nc1ncc(S(=O)(=O)c2ccc([N+](=O)[O-])cc2)s1	35.5 µM (active)	
COc1cc(CNCCN(C)C)ccc1OCc1c(F)cccc1Cl	inactive	
Cc1ccc(-c2nc(CS(=O)(=O)CC(=O)NCc3ccc4c(c3)OCO4)c(C)o2)cc1	inactive	

Compound	Potency	activity, negative = inhibition
O=C(NC(=S)Nc1ccccc1C(=O)O)c1ccc(-c2ccc(Br)cc2)o1	22.4 µM (active)	
Cc1ccc(NC(=O)C(=O)NCc2ccco2)c(C)c1	inactive	
C=C1c2c(Cl)ccc(O)c2C(O)=C2C(=O)[C@]3(O)C(O)=C(C(N)=O)C(=O)[C@@H](N(C)C)[C@@H]3[C@@H](O)C12 (stereo partly drawn)	7.94 µM (active)	
Cc1ccc(S(=O)(=O)N(C)C)cc1NC(=O)COC(=O)/C=C/c1cccs1	28.2 µM (active)	
CCC1(CC)NC(=O)N(CC(=O)OCC(=O)c2cc(C)c(C)cc2C)C1=O	inactive	
O=C(OCC1OC(Oc2ccc(O)cc2)C(O)C(O)C1O)c1ccccc1 (stereo not drawn)		2.48% [at 12.7 µM] (inactive)
O=C(O)c1ccccc1CSc1nc2ccccc2s1	10 µM (active)	
CN(Cc1ccccc1)C(=O)CCS(=O)(=O)c1cc(Br)cc2c1N(C(=O)C1CC1)CC2	inactive	
CCCC1CCC(=NNC(=S)NCCc2ccccc2)CC1 (stereo not drawn)	14.1 µM (active)	
C=CCn1c(SCc2cccc(F)c2)nc2cc(C(=O)N3CCC(C(N)=O)CC3)ccc2c1=O		-26% [at 102 µM] (inactive)
COc1ccc([C@H]2CC(=O)C=C(/C=C/c3ccccc3)C2)cc1		-12.4% [at 2.33 µM] (inactive)
CSc1ncccc1C(=O)Nc1ccc(C)cn1		36.7% [at 102 µM] (inactive)
CCc1ccccc1S(=O)(=O)Cc1ccc(C(=O)NCCc2ccccc2)o1		21.5% [at 102 µM] (inactive)
CC(C)(C)OC(=O)NCCCCCNC(=O)c1nc[nH]c1C(=O)NCc1ccccc1		24.5% [at 2.33 µM] (inactive)
COc1ccc(N2CCN(c3ccc([N+](=O)[O-])nc3)CC2)cc1	inactive	
O=S(=O)(NCCc1ccc(Cl)cc1)c1cccs1	inactive	
Cc1cccc(NC(=S)Nc2ccc(Br)cc2)c1	inactive	
Cc1csc(NC(=O)C2=COCCO2)n1	inactive	
CCOc1ccc(Nc2c(S(=O)(=O)c3ccccc3)cnc3ccccc23)cc1	inactive	
CCCN(CCC)C(=O)C(Cc1ccccc1)NS(=O)(=O)c1ccc2c(c1)c(=O)n(C)c(=O)n2C (stereo not drawn)	inactive	
CC1CCN(C(=O)/C(=C\c2ccccc2)NC(=O)c2ccccc2)CC1	inactive	
